Records with an inconclusive call do not appear. Activity calls are given as the source filed them. The calls were made as follows, unless noted: active = hit-call score of the fitted dose curve at least 0.9, where 1 is the maximum; inconclusive = response in the unintended direction; inactive = score below 0.9.
How the values were obtained:
[1] = ATG_TCF_b_cat_CIS: Attagene CIS-FACTORIAL HepG2 Assay for human T-Cell-Factor with beta-catenin (TCF/b-cat) (AID 2282965; active = hit-call score of the fitted dose curve at least 0.9, where 1 is the maximum; inactive = score below 0.9); conditions: HepG2 TCF/beta-catenin cis-reporter transcription, actives raise or lower the signal
Summary of the method: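 HepG2, transient MRTU transfection, cis-element-driven reporters (endogenous TFs). 24 h compound exposure. Readout: reporter mRNA by RT-PCR + 6-FAM primer extension, HpaI digest, capillary electrophoresis. Gain/loss fit vs DMSO baseline.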

[2] = ATG_TAL_CIS: Attagene CIS-FACTORIAL HepG2 Assay for human TAL Basal Promoter (AID 2282966; active = hit-call score of the fitted dose curve at least 0.9, where 1 is the maximum; inactive = score below 0.9;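 also: background control endpoint measuring basal TAL promoter reporter mRNA not a specific factor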); conditions: HepG2 Attagene cis-factorial TAL promoter reporter; actives raise or lower the signal
Summary of the method: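 RT-PCR plus capillary electrophoresis quantifies reporter mRNA induction in transiently transfected HepG2 cells after 24 h chemical treatment. DMSO serves as negative control and baseline for bidirectional fitting.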

[3] = ATG_TGFb_CIS: Attagene CIS-FACTORIAL HepG2 Assay for human Transforming Growth Factor (TGF) (AID 2282967; active = hit-call score of the fitted dose curve at least 0.9, where 1 is the maximum; inactive = score below 0.9); conditions: HepG2 Attagene CIS TGFb reporter, mRNA transcription; actives raise or lower the signal
Summary of the method: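 HepG2 cells transiently transfected with cis-promoter-driven multiplexed reporter units; 24 h compound exposure. Reporter mRNA measured by RT-PCR, 6-FAM labeling, HpaI digestion and capillary electrophoresis; bidirectional fit versus DMSO baseline.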

[4] = ATG_VDRE_CIS: Attagene CIS-FACTORIAL HepG2 Assay for human Vitamin D Receptor Element (VDRE) (AID 2282968; active = hit-call score of the fitted dose curve at least 0.9, where 1 is the maximum; inactive = score below 0.9); conditions: HepG2 VDRE cis-reporter transcription, actives raise or lower the signal
Summary of the method: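 Cell-based multiplexed reporter format in human liver HepG2 cells, 24 h post-dose. Fluorescence from capillary electrophoresis of reporter cDNA gives the signal, with DMSO as negative control and baseline.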

[5] = molecular target: Nuclear receptor subfamily 1 group I member 3 (Homo sapiens) (UniProt Q14994); assay: ATG_CAR_TRANS: Attagene TRANS-FACTORIAL HepG2 Assay for human Constitutive Androstane Receptor (CAR) (AID 2282969); conditions: HepG2 Attagene TRANS-FACTORIAL CAR reporter;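 also: activators raise reporter mRNA above DMSO so AC50 marks induction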
Summary of the method: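 HepG2 cells transiently transfected with GAL4-UAS reporter units; TRANS format reads activity of exogenous chimeric NR-Gal4 protein. After 24 h dosing, reporter mRNA quantified by RT-PCR, 6-FAM labelling and capillary electrophoresis; gain of signal fitted against DMSO.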

[6] = molecular target: Estrogen receptor (Homo sapiens) (UniProt P03372); assay: ATG_ERa_TRANS: Attagene TRANS-FACTORIAL HepG2 Assay for human Estrogen Receptor alpha (ERa) (AID 2282970); conditions: HepG2 Attagene TRANS ERa GAL4 reporter, mRNA
Summary of the method: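 Cells: HepG2, transiently transfected. Construct: GAL4-UAS reporter units regulated by exogenous NR-Gal4 chimeras. Time: 24 h. Detection: reporter mRNA by RT-PCR, capillary electrophoresis, fluorescence. Baseline: DMSO, upward fitting.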

[7] = molecular target: Steroid hormone receptor ERR1 (Homo sapiens) (UniProt P11474); assay: ATG_ERRa_TRANS: Attagene TRANS-FACTORIAL HepG2 Assay for human Estrogen-Related Receptor alpha (ERRa) (AID 2282971); conditions: HepG2 Attagene TRANS reporter, ERRa transactivation
Summary of the method: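 Reporter transcripts from ERRa-Gal4 chimera activity measured in transiently transfected human HepG2 cells 24 hours after dosing, using RT-PCR with 6-FAM primer extension, HpaI digestion and capillary electrophoresis; DMSO is baseline.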

[8] = molecular target: X-box-binding protein 1 (Homo sapiens) (UniProt P17861); assay: ATG_Xbp1_CIS: Attagene CIS-FACTORIAL HepG2 Assay for human X-box Binding Protein 1 (XBP1) (AID 2282972; active = hit-call score of the fitted dose curve at least 0.9, where 1 is the maximum; inactive = score below 0.9); conditions: HepG2 XBP1 cis-element reporter, Attagene multiplex; actives raise or lower the signal
Summary of the method: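 Fluorescence-labelled cDNA fragments from reporter transcripts, separated by capillary electrophoresis, give the signal. Source: HepG2 cells transfected with promoter-driven reporter units, harvested 24 h post-dose. DMSO served as reference for bidirectional curve fitting.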

[9] = molecular target: Estrogen-related receptor gamma (Homo sapiens) (UniProt P62508); assay: ATG_ERRg_TRANS: Attagene TRANS-FACTORIAL HepG2 Assay for human Estrogen-Related Receptor gamma (ERRg) (AID 2282977); conditions: HepG2 Attagene TRANS reporter, ERRg transactivation;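 also: hits increase reporter signal over DMSO so potencies reflect activators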
Summary of the method: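 HepG2 cells transiently transfected with multiplexed GAL4-UAS reporter units and chimeric NR-Gal4 constructs were exposed to test chemicals for 24 h. Reporter mRNA was measured by RT-PCR, 6-FAM primer extension, HpaI digestion and capillary electrophoresis; gain-of-signal versus DMSO.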

[10] = molecular target: Bile acid receptor (Homo sapiens) (UniProt Q96RI1); assay: ATG_FXR_TRANS: Attagene TRANS-FACTORIAL HepG2 Assay for Farnesoid X Receptor (FXR) (AID 2282979); conditions: HepG2 Attagene TRANS FXR-GAL4 reporter transcription;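 also: hits raise reporter mRNA above DMSO so AC50 marks FXR activation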
Summary of the method: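 Reporter transcripts from transfected HepG2 cells were measured 24 h after dosing, using RT-PCR with capillary electrophoresis of 6-FAM-labelled fragments. The read-out reflects activity of exogenous FXR-Gal4 chimera on GAL4-UAS units, with induction relative to DMSO.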

[11] = molecular target: Oxysterols receptor LXR-alpha (Homo sapiens) (UniProt Q13133); assay: ATG_LXRa_TRANS: Attagene TRANS-FACTORIAL HepG2 Assay for human Liver X Receptor alpha (LXRa) (AID 2282980); conditions: HepG2 Attagene TRANS reporter, LXRa transactivation
Summary of the method: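 Chemical-induced reporter mRNA measured by RT-PCR with fluorescent labelling and capillary electrophoresis after 24 h dosing of transiently transfected HepG2 cells expressing exogenous NR-Gal4 chimeras; increases scored against DMSO baseline.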

[12] = ATG_M_06_TRANS: Attagene TRANS-FACTORIAL HepG2 Assay for M06 Transcription Factor (Internal Marker) (AID 2282983); conditions: HepG2 Attagene TRANS M06 internal marker reporter
Summary of the method: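 Cells: HepG2, transient multi-reporter transfection. Exposure: 24 h. Detection: RT-PCR, 6-FAM labelling, HpaI digestion (2 h, 37 °C), capillary electrophoresis. Baseline: DMSO.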

[13] = ATG_M_32_TRANS: Attagene TRANS-FACTORIAL HepG2 Assay for M32 Transcription Factor (Internal Marker) (AID 2282984); conditions: HepG2 Attagene TRANS M32 internal marker reporter;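 also: transcript level of a background control reporter unit measured by RT-PCR and capillary electrophoresis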
Summary of the method: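 Capillary electrophoresis of 6-FAM-labelled reporter fragments gives the signal; data fitted for gain over DMSO negative control. Source: HepG2 cells bearing transient multiple reporter transcription units, 24 h exposure.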

[14] = molecular target: Nuclear receptor subfamily 4 group A member 2 (Homo sapiens) (UniProt P43354); assay: ATG_NURR1_TRANS: Attagene TRANS-FACTORIAL HepG2 Assay for human Nuclear Receptor Related Protein 1 (NURR1) (AID 2282985); conditions: HepG2 Attagene TRANS reporter, mRNA readout
Summary of the method: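 HepG2 / transient MRTU transfection / 24 h compound exposure / RT-PCR + CE fluorescence of reporter mRNA / gain-of-signal vs DMSO.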

[15] = ATG_M_19_TRANS: Attagene TRANS-FACTORIAL HepG2 Assay for M19 Transcription Factor (Internal Marker) (AID 2282974); conditions: HepG2 Attagene TRANS-FACTORIAL M19 internal marker reporter
Summary of the method: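 After transfection of HepG2 with GAL4-UAS-driven reporter constructs, cells are dosed for 24 h. Total RNA is reverse-transcribed, reporter sequences PCR-amplified and labelled, then HpaI-digested and sized by capillary electrophoresis.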

[16] = ATG_GAL4_TRANS: Attagene TRANS-FACTORIAL HepG2 Assay for GAL4 (Internal Marker) (AID 2282976); conditions: HepG2 Attagene TRANS GAL4 internal marker reporter
Summary of the method: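 In transfected human HepG2 liver cells dosed 24 h, GAL4 reporter mRNA serves as a baseline marker. Detection by RT-PCR with fluorescent capillary electrophoresis, activity fitted upward relative to DMSO.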

[17] = molecular target: Glucocorticoid receptor (Homo sapiens) (UniProt P04150); assay: ATG_GR_TRANS: Attagene TRANS-FACTORIAL HepG2 Assay for human Glucocorticoid Receptor (GR) (AID 2282978); conditions: HepG2 Attagene TRANS GR reporter, mRNA transcription;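 also: activators score as hits since higher reporter transcript over DMSO is fitted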
Summary of the method: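 Multiplexed TRANS reporter system, HepG2; 24 h exposure; RNA → oligo(dT) RT → reporter-specific PCR → 6-FAM primer extension → HpaI cut → CE fluorescence. Gain-of-signal vs DMSO.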

[18] = molecular target: Hepatocyte nuclear factor 4-alpha (Homo sapiens) (UniProt P41235); assay: ATG_HNF4a_TRANS: Attagene TRANS-FACTORIAL HepG2 Assay for human Hepatocyte Nuclear Factor 4 alpha (HNF4a) (AID 2282982); conditions: HepG2 HNF4a transactivation reporter, mRNA readout
Summary of the method: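 Gain-of-signal mRNA induction, relative to DMSO vehicle, was read after 24 h compound treatment of HepG2 cells bearing transfected GAL4-UAS reporters. Detection used RT-PCR, 6-FAM primer extension and capillary electrophoresis.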

[19] = molecular target: Transcriptional activator Myb (Homo sapiens) (UniProt P10242); assay: ATG_Myb_CIS: Attagene CIS-FACTORIAL HepG2 Assay for human Myeloblastosis (Myb) Proto-Oncogene Transcription Factor (AID 2282986; active = hit-call score of the fitted dose curve at least 0.9, where 1 is the maximum; inactive = score below 0.9); conditions: HepG2 Attagene CIS-FACTORIAL Myb reporter transcription; actives raise or lower the signal
Summary of the method: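 Endogenous transcription factor activity at a Myb-responsive cis element is reported in human liver HepG2 cells after 24 h chemical treatment. Reporter mRNA is detected by RT-PCR and capillary electrophoresis fluorescence, with DMSO as baseline.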

[20] = molecular target: Oxysterols receptor LXR-beta (Homo sapiens) (UniProt P55055); assay: ATG_LXRb_TRANS: Attagene TRANS-FACTORIAL HepG2 Assay for human Liver X Receptor beta (LXRb) (AID 2282981); conditions: HepG2 Attagene TRANS GAL4-LXRb reporter, mRNA
Summary of the method: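 Gain-of-signal mRNA reporter endpoint, DMSO as negative control. Transiently transfected HepG2 cells carrying the NR-Gal4 chimera and GAL4-UAS reporter units were treated 24 h; transcripts quantified by RT-PCR and capillary electrophoresis fluorescence.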

Estrogen receptor (Homo sapiens), sequence (P03372 whole entry, looked up, the tested form may be a part): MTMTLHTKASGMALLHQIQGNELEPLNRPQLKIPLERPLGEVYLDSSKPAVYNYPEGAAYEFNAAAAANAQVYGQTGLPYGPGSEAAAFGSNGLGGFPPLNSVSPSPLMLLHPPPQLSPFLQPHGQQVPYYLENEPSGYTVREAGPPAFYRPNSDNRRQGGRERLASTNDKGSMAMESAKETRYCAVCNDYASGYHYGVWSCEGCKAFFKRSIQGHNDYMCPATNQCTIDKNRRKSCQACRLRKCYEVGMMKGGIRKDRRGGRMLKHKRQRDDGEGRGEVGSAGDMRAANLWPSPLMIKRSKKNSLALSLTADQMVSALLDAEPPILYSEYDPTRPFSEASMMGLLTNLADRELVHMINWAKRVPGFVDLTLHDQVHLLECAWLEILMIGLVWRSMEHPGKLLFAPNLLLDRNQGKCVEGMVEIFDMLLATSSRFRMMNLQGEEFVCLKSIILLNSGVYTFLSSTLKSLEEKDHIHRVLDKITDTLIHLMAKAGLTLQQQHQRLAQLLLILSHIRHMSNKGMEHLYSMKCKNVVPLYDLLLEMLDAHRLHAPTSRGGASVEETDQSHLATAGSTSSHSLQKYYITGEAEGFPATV
Steroid hormone receptor ERR1 (Homo sapiens), sequence (P11474 whole entry, looked up, the tested form may be a part): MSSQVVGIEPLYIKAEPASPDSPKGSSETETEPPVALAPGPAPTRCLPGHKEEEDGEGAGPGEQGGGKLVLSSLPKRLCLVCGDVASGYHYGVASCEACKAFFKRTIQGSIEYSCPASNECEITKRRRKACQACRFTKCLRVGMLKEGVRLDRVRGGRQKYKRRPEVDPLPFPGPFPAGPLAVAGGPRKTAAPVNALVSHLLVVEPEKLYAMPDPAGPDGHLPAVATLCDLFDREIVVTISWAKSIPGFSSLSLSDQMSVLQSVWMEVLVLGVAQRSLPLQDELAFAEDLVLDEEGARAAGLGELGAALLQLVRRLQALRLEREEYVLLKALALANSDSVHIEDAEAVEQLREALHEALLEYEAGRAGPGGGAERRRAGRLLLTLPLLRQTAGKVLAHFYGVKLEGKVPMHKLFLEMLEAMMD
Estrogen-related receptor gamma (Homo sapiens), sequence (P62508 whole entry, looked up, the tested form may be a part): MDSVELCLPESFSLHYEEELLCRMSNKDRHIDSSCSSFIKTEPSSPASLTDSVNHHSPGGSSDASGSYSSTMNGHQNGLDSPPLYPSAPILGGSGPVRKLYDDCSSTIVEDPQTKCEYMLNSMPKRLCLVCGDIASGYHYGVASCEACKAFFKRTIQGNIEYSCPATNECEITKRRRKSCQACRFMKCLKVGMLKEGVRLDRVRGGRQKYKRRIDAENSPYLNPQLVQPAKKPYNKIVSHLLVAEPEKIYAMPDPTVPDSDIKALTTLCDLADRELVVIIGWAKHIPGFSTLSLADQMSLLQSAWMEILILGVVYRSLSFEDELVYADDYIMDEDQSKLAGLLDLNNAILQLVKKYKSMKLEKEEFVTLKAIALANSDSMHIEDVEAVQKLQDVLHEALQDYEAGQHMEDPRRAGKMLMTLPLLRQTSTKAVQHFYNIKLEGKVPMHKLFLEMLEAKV
Bile acid receptor (Homo sapiens), sequence (Q96RI1 whole entry, looked up, the tested form may be a part): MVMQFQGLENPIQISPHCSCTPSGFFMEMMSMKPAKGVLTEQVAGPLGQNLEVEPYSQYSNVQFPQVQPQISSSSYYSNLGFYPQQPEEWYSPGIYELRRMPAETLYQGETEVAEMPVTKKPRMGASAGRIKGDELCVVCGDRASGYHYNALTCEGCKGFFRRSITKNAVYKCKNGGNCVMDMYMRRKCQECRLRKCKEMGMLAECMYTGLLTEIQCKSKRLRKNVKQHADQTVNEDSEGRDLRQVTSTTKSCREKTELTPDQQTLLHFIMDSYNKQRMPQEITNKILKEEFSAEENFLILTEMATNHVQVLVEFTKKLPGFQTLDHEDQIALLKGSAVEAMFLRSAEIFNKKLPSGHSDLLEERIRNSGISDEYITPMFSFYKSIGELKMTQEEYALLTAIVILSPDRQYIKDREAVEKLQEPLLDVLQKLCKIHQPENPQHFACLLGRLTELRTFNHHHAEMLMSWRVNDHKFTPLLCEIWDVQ
Transcriptional activator Myb (Homo sapiens), sequence (P10242 whole entry, looked up): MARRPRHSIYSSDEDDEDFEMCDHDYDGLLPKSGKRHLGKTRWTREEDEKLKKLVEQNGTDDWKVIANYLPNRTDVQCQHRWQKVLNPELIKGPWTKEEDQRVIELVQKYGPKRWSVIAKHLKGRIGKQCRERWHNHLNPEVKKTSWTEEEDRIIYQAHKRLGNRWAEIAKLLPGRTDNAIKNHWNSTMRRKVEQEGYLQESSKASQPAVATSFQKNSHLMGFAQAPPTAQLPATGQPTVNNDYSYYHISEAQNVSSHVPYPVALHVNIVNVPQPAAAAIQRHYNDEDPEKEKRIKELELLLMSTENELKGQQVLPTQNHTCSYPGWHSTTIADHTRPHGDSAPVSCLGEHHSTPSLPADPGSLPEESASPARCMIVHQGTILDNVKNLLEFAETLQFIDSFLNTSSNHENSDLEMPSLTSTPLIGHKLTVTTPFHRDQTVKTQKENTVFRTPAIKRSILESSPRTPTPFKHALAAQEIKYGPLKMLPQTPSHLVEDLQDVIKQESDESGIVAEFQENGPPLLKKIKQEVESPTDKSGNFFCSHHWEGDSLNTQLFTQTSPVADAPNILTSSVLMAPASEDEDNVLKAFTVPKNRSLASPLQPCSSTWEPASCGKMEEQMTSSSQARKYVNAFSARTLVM
X-box-binding protein 1 (Homo sapiens), sequence (P17861 whole entry, looked up, the tested form may be a part): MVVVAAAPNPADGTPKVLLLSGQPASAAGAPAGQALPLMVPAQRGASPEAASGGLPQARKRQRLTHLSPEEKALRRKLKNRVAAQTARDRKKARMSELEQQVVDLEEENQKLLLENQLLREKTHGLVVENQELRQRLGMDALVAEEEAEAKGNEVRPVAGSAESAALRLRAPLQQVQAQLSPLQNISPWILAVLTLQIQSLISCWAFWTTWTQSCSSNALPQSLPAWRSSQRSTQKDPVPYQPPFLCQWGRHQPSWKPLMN
Nuclear receptor subfamily 4 group A member 2 (Homo sapiens), sequence (P43354 whole entry, looked up): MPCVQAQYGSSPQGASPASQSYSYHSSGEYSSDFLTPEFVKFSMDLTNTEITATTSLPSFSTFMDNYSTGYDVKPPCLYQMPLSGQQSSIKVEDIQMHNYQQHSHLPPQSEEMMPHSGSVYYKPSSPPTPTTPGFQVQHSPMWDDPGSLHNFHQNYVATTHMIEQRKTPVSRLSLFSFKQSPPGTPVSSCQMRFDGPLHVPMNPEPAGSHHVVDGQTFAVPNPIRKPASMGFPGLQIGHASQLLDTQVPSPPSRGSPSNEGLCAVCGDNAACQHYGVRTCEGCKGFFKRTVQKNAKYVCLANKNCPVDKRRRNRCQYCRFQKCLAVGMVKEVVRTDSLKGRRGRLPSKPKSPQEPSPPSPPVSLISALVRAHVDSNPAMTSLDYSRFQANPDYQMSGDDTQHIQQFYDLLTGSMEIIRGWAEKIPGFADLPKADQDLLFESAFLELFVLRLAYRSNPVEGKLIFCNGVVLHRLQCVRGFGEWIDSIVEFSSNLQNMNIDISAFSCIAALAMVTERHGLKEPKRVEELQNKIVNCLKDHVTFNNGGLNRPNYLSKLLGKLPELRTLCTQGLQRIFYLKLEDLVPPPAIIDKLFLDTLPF
Oxysterols receptor LXR-beta (Homo sapiens), sequence (P55055 whole entry, looked up, the tested form may be a part): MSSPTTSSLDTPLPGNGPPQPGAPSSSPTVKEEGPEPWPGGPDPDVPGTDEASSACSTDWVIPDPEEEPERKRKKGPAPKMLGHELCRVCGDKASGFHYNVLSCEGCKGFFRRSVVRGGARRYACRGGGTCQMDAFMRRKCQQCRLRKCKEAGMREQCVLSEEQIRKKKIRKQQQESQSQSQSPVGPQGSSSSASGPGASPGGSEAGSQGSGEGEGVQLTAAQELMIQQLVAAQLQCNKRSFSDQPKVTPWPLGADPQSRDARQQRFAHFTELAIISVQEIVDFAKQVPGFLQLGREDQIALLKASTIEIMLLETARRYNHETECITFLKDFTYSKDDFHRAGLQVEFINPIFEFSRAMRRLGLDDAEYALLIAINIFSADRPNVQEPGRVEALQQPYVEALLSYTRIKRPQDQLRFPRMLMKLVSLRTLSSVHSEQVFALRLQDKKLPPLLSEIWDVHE
Oxysterols receptor LXR-alpha (Homo sapiens), sequence (Q13133 whole entry, looked up, the tested form may be a part): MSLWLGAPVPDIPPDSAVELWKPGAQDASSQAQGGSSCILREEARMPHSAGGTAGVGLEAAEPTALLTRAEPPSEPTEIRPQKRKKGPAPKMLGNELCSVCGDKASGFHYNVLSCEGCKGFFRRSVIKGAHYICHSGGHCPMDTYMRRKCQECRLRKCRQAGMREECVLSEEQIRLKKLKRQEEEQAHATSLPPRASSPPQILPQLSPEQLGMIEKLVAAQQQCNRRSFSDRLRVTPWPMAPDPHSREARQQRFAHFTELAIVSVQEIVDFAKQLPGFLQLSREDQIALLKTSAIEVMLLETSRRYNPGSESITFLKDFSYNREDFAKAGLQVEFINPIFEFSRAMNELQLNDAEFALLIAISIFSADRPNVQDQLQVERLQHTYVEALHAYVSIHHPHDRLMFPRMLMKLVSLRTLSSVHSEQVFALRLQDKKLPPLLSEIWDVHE
Hepatocyte nuclear factor 4-alpha (Homo sapiens), sequence (P41235 whole entry, looked up, the tested form may be a part): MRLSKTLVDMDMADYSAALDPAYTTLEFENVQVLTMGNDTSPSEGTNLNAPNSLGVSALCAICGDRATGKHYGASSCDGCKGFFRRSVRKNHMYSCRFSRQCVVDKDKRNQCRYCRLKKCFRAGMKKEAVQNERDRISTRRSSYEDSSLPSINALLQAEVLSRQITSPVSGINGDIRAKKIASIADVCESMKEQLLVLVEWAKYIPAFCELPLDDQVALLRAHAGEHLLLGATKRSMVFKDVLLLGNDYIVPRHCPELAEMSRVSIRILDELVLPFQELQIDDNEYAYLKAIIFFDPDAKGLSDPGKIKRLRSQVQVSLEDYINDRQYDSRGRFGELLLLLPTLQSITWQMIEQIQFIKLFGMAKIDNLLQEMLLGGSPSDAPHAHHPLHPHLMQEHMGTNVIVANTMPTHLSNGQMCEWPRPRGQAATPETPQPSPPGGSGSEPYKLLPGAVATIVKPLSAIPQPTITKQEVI

CCc1c(Br)c(Br)c(Br)c(Br)c1Br
outcome [1]: inactive | outcome [2]: inactive | outcome [3]: inactive | outcome [4]: inactive | outcome [5]: inactive | outcome [6]: inactive | outcome [7]: inactive | outcome [8]: inactive | outcome [9]: inactive | outcome [10]: inactive | outcome [11]: inactive | outcome [12]: inactive | outcome [13]: inactive | AC50 [14]: 26.8 µM (active)

CC(C)=CCCC(C)CCOC(=O)C(C)C (centres undefined)
outcome [1]: inactive | outcome [2]: inactive | outcome [3]: inactive | outcome [4]: inactive | outcome [5]: inactive | outcome [6]: inactive | outcome [8]: inactive | outcome [15]: inactive | outcome [16]: inactive | outcome [17]: inactive | outcome [10]: inactive | outcome [11]: inactive | outcome [18]: inactive | outcome [12]: inactive | outcome [13]: inactive | outcome [14]: inactive | outcome [19]: inactive

CC(Cc1ccc(O)c(O)c1)C(C)Cc1ccc(O)c(O)c1 (centres undefined)
AC50 [1]: 18.7 µM (active) | AC50 [2]: 6.72 µM (active) | outcome [3]: inactive | AC50 [4]: 5.93 µM (active) | outcome [5]: inactive | AC50 [6]: 9.13 µM (active) | AC50 [8]: 14.4 µM (active) | outcome [15]: inactive | outcome [16]: inactive | outcome [9]: inactive | outcome [17]: inactive | outcome [10]: inactive | outcome [11]: inactive | outcome [18]: inactive | outcome [12]: inactive | outcome [13]: inactive | outcome [19]: inactive

O=C(Cl)C(F)(F)C(F)(F)C(F)(F)C(F)(F)C(F)(F)C(F)(F)C(F)(F)C(F)(F)F
AC50 [1]: 33.4 µM (active) | outcome [2]: inactive | outcome [3]: inactive | AC50 [4]: 52.2 µM (active) | outcome [5]: inactive | AC50 [6]: 25.5 µM (active) | outcome [7]: inactive | AC50 [8]: 41.9 µM (active) | outcome [9]: inactive | outcome [17]: inactive | outcome [10]: inactive | outcome [18]: inactive | outcome [12]: inactive | outcome [13]: inactive | AC50 [14]: 24.9 µM (active) | outcome [19]: inactive

CS(C)(=O)=O
outcome [1]: inactive | outcome [2]: inactive | outcome [3]: inactive | outcome [4]: inactive | outcome [5]: inactive | outcome [6]: inactive | outcome [7]: inactive | outcome [8]: inactive | outcome [17]: inactive | outcome [10]: inactive | outcome [11]: inactive | outcome [12]: inactive | outcome [13]: inactive | outcome [14]: inactive | outcome [19]: inactive

CCCCCCCOC(=O)c1ccccc1C(=O)OCCCCCCC
outcome [1]: inactive | outcome [2]: inactive | outcome [3]: inactive | outcome [4]: inactive | outcome [5]: inactive | outcome [6]: inactive | outcome [7]: inactive | outcome [8]: inactive | outcome [9]: inactive | outcome [10]: inactive | outcome [18]: inactive | outcome [12]: inactive | outcome [14]: inactive | outcome [19]: inactive

CCCCCCC(C)OC(=O)CCCCC(=O)OC(C)CCCCCC (centres undefined)
outcome [1]: inactive | outcome [2]: inactive | outcome [3]: inactive | outcome [4]: inactive | outcome [5]: inactive | outcome [6]: inactive | outcome [7]: inactive | outcome [8]: inactive | outcome [20]: inactive | outcome [18]: inactive

O=C(O)C=C(C(F)(F)F)C(F)(F)F
outcome [1]: inactive | outcome [2]: inactive | outcome [3]: inactive | outcome [4]: inactive | outcome [5]: inactive | outcome [6]: inactive | outcome [7]: inactive | outcome [8]: inactive | outcome [16]: inactive | outcome [17]: inactive | outcome [10]: inactive | outcome [11]: inactive | outcome [20]: inactive | outcome [18]: inactive | outcome [12]: inactive | outcome [13]: inactive

— PubChem BioAssay (EPA / NIEHS)
